This is a sample that favours compounds with a hit; in the whole collection about 27% have one here.
CYP2C19 act = cytochrome P450 2C19 (human) activation | AID 1025 | activation factor at 5 µM | recombinant CYP2C19, luciferin-H EGE luminescence; hits give high values; 0 = fully inhibited enzyme, 1 = untreated enzyme | P33261 | 96,000 tested, under 10 active;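 active = activation factor of at least 2 at 5 µM in the primary screen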;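 also: 0 = wells with 2.5 mM tranylcypromine and 1 = vehicle-only wells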
CYP2C9 activ = CYP2C9 (human) activation; recombinant CYP2C9, luciferin-H conversion, luminescence; hits give high values; factor 1 = untreated enzyme, 0 = blocked; activation factor at 5 µM; 1.4% of 96,000 active; AID 1024;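 active = activation factor of 2 or more for CYP2C9 at a 5 µM dose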;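 also: 0 = sulfaphenazole-blocked wells and 1 = vehicle-only wells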
Cav3 T inh = blocks human Cav3.2 T-type calcium channel; O95180; Cav3.2-expressing cells, Fluo-4 calcium fluorescence FDSS; hits give low values; B-score at 10 µM; 4% of 100,000 active; AID 449739;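 active = single-dose well whose peak fluorescence ratio is a statistical outlier from its plate by either plate-standardised score or position-corrected B-score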
CYP2C9 inhib = blocks human cytochrome P450 2C9. P11712. CYP2C9 Supersomes, luciferin-H conversion, luminescence. inhibition, % at 5 µM. 20% of 96,000 active;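 active = blocking of liver enzyme CYP2C9 beyond about 50% at 5 µM, limit read from the data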
CYP2C19 inh = blocks human cytochrome P450 2C19 | CYP2C19 Supersomes, luciferin-H EGE luminescence, 30 min | 21% of 96,000 active | P33261 | inhibition, % at 5 µM;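 active = CYP2C19 inhibition above a set limit at 5 µM in the primary screen, cut at about 50% in these data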;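 also: plate controls were negative control wells for no effect and 2.5 mM tranylcypromine positive control for full effect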
An asterisk follows results filed as active; . = no result shown.

SMILES	CYP2C19 act	CYP2C9 activ	Cav3 T inh	CYP2C9 inhib	CYP2C19 inh
CCCC1(CCC)C(=O)NC(=NCc2ccccc2)NC1=O	0.8	0.6	.	37	21
CCC(=NCCc1c[nH]c2ccccc12)c1c(O)n(C)c(=O)n(C)c1=O	0.4	0.5	-2.6	50*	59*
COC(=O)C(O)(c1cn(C)c2ccccc12)C(F)(F)F (centres undefined)	0.9	2.8*	0.26	-180	6
COc1ccc(Cn2c(N)c(C(=O)NCc3ccco3)c3nc4ccccc4nc32)cc1	0.4	0.2	.	84*	59*
Cc1cc(NCCN)nc2ccccc12	0.7	0.8	.	24	26
CN(Cc1ccccc1)C(=C(Cl)Cl)/C(=C1/NCCN1Cc1ccc(Cl)nc1)[N+](=O)[O-]	0.1	0.5	-1.7	49	93*
O=c1c2cc([N+](=O)[O-])ccc2nc(CN2CCOCC2)n1-c1ccccc1F	0.7	1	1.4	4	26
CC(Cc1ccccc1Sc1ccccc1O)N(C)C (centres undefined)	0.4	0.8	0.042	21	61*
COC(=O)C(O)(c1ccc(N(C)C(=O)OC(C)C)cc1)C(F)(F)F (centres undefined)	0.5	0.8	-2.3	16	46
FC(F)(F)C1=NC(C(F)(F)F)=NP(N2CCOCC2)(N2CCOCC2)=N1	1	1.1	-0.51	-13	2
COC1=CC(=O)OC(/C=C/c2ccccc2)C1 (centres undefined)	.	.	-0.47	.	.
CC1=CC(=O)C2=C(C)CC(O)C3C(C)C(=O)OC3C12 (centres undefined)	1	1.1	1.2	-15	-1
COc1ccccc1CN1CCN(C(=O)COc2cccc(C)c2)CC1	1	0.9	0.11	8	3
CCn1c(=O)n(CC(=O)N2CCC3(CC2)OCCO3)c(=O)c2ccccc21	0.5	1	-1	3	48
Clc1ccc2c(c1)C(c1ccccc1Cl)=NCc1nnc(N3CCN(CCSc4ccccc4)CC3)n1-2	0.9	0.3	.	68*	8
COc1ccc2[nH]c(C)c(CCN3CCC(=O)C(C)C3C)c2c1 (centres undefined)	0.1	0.5	1.7	51*	89*
CC(NCc1ccc(Cl)c(Cl)c1)C(O)c1ccccc1 (centres undefined)	0	0.6	-2.5	42	100*
O=C1CN(C(=O)CN2CCCCC2)C(c2ccccc2)c2cc(Br)ccc2N1 (centres undefined)	0.8	0.8	-1	23	22
Fc1ccccc1N1CCN(Cc2c(F)cccc2F)CC1	0	0.4	-0.92	63*	100*
CC#CP(=O)(OCC)C(O)(c1ccccc1)C(F)(F)F (centres undefined)	1	1	-0.16	-5	1
CC(=NCc1cccnc1)c1c(O)n(Cc2ccccc2)c(=O)[nH]c1=O	.	.	0.51	.	.
O=C(COc1ccccc1)N1CCN(C2CCCC2)CC1	0.4	1	0.25	1	64*
COc1cc(/C=N/NC(=O)Cn2c([N+](=O)[O-])cnc2C)ccc1OC(=O)N(C)C	1	1.1	0.12	-14	-4
O=c1[nH]c(=O)n(Cc2ccccc2)c(O)c1C=NCCN1CCNCC1	0.8	0.8	.	23	17
CCC(=NC1CC1)c1c(O)n(C2CCCCC2)c(=O)[nH]c1=O	0	1	-0.33	2	99*
SMILES	CYP2C19 act	CYP2C9 activ	Cav3 T inh	CYP2C9 inhib	CYP2C19 inh
O=C1C2CCCN2C(c2ccncc2)N1c1ccc(Cl)c(Cl)c1 (centres undefined)	0.3	0.1	0.29	88*	68*
CCC(=NCCOc1ccc(Cl)cc1)c1c(O)n(C)c(=O)n(C)c1=O	0.8	0.8	.	18	15
CC(=O)[C@@]1(O)CC[C@H]2[C@@H]3CC=C4C[C@@H](O)CC[C@]4(C)[C@H]3CC[C@@]21C	.	.	-0.014	.	.
CCOP(=O)(OCC)C(O)c1ccc(OC)c(OC)c1 (centres undefined)	0.9	1.2	0.46	-15	15
CCOc1ccc(C2(C#N)CC[N+](C)(C)CC2)cc1	1	1.1	0.78	-6	-1
COC(=O)C1=C(c2cc3ccccc3o2)C[C@@H]2CC[C@H]1N2C(=O)NCc1cccc2ccccc12	.	.	-3.6*	.	.
O=C(c1ccccc1F)c1cn(CC(=O)N2CCCC2)c2ccccc12	0.7	0.9	1.3	15	35
CCOP(=O)(OCC)C(NC(C)=O)C(Cl)(Cl)Cl (centres undefined)	0.9	0.6	-0.27	38	14
O=C(CCCC1=NS(=O)(=O)c2ccccc2N1)N1CCC2(CC1)OCCO2	1	1	0.5	2	-1
COc1ccc(OP(=O)(Nc2ccccc2)Nc2ccccc2)cc1	0.2	0.3	-2.4	69*	83*
COc1ccccc1N1CCN(Cc2cccc(OC)c2O)CC1	0.5	1	0.51	3	52*
CCOP(=S)(OCC)SCC(=O)NC(C)(CC)C(=O)O (centres undefined)	1.1	0.2	0.79	84*	-15
Cc1ccsc1-c1nc(CSCC(=O)N2CCC3(CC2)OCCO3)c(C)o1	0.3	1	0.71	1	67*
COc1ccc(Br)cc1CN1CCN(C(=O)Cc2ccccc2)CC1	0.1	0.2	-0.47	81*	88*
Cc1cccc(C2=NCC(=O)N(CC(=O)NCc3ccco3)c3sc4c(c32)CCCC4)c1	0.5	0.4	-3.9*	59*	51*
CC(=NCC1CCCO1)c1c(O)n(C)c(=O)n(C)c1=O (centres undefined)	1.1	0.7	0.33	27	-10
CC(C)c1ccc(N2C(=O)NC(=O)/C(=C\c3cnc(-c4ccccc4)nc3)C2=O)cc1	0.7	0.8	.	24	28
Fc1ccccc1N1CCN(Cc2ccc3c(c2)OCO3)CC1	0.7	1	-0.041	4	27
O=C(c1ccc2c(c1)OCO2)N1CCC2(CC1)OCCO2	0.1	1	-1.1	-5	88*
COC(=O)C1=C(N)Oc2c(c(=O)oc3ccccc23)[C@]12C(=O)N(C)c1ccccc12	0.3	0.3	2	68*	68*
Cn1c(O)c(C=NCc2cccs2)c(=O)n(C)c1=O	0.8	1.1	-1.2	-13	20
CCOc1ccc(-n2c(O)c(C=NCCCn3ccnc3)c(=O)[nH]c2=O)cc1	1.1	0.6	-0.16	43	-13
Cc1ccccc1OCCN=Cc1c(O)n(C)c(=O)n(C)c1=O	0.4	0.7	.	27	64*
COC(=O)C1=C(c2ccccc2)C[C@@H]2CC[C@H]1N2C(=O)NCCNC(C)=O	.	.	0.27	.	.
Cc1ccc(OCC(=O)N2CCN(CC3CC4C=CC3C4)CC2)cc1 (centres undefined)	0.8	0.9	-0.36	15	21
O=P(Nc1ccccc1)(Nc1ccccc1)Oc1ccc(Cl)cc1	0.1	0.2	.	81*	86*
COc1ccc2c(c1OC)C(=O)OC2c1c(O)n(C2CCCCC2)c(=O)[nH]c1=O (centres undefined)	0.9	0.3	-0.021	69*	6
Cc1cccnc1NC1=NCC(C)S1 (centres undefined)	1	1.1	0.0067	-10	0
Cc1ccc(S(=O)(=O)N2CCCC(C(=O)N3CCC4(CC3)OCCO4)C2)cc1 (centres undefined)	1	1.1	0.069	-6	3

Screening results: PubChem, several laboratories
